The text below walks through data of PubChem BioAssay.

Molecules are shown by their SMILES. Where “and” joins values, the source holds several entries; their conditions need not be identical. Equal entries are not always repeated. Inconclusive results are not listed. Calls of active or inactive are those of the source. Rule as the data show it, unless noted: active = inhibition above about 80%; inactive = the rest.

In assay [1] the test system is Aerobactin synthetase IucA (Klebsiella pneumoniae). In words: inhibition of K. pneumoniae IucA enzyme – biochemical, Tocris library, absorbance (AID 1345561; call rule not given here;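 also: 100% = enzyme without compound and 0% = no enzyme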). Particulars: purified IucA enzyme assay, absorbance (OD) read-out; stronger effect = lower value;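 tested at 8 µM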.
The nature of assay [2]: growth inhibition, single agents and combos, UWB1.289, cell-based, BGB or cisplatin combos, synergistic combos for chromothripsis tumors (AID 1671456).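 Also: cells exposed to compound for four days; 0% = vehicle DMSO and 100% = killing by high DMSO.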 Particulars: UWB1.289 ovarian carcinoma cells, stronger effect = higher value.
Assay [3] is described as follows: growth inhibition, single agents and combos, LFS_MB_2R, cell-based, cisplatin combos, synergistic combos for chromothripsis tumors (AID 1671457).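 Also: cells exposed to compound for four days before readout.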 As to conditions: LFS_MB_2R medulloblastoma cells, stronger effect = higher value.
A short description of assay [4]: UWB1.289_BRCA1 ovarian cancer growth, cell-based, BGB or cisplatin combinations (AID 1671459). Particulars: UWB1.289 BRCA1 ovarian carcinoma, drug combinations, stronger effect = higher value.
Assay [5] in a line: drug combination toxicity in non-malignant astrocytes – cell-based, BGB or cisplatin IC20 combos, cytotoxicity control for chromothriptic childhood tumor combination screen (AID 1671460).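 Also: cells exposed to compounds for 96 hours before viability readout; 0% = vehicle and 100% = killing control.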 Particulars: Human astrocytes, viability inhibition, drug combinations, at 0.5 µM, stronger effect = higher value.
The target in assay [6] is ATP-dependent translocase ABCB1 (Homo sapiens) (UniProt P08183). In words: P-glycoprotein substrate transport blockade – cell-based (AID 377; in the data active = fluorescence slope change above about 50%). Particulars: MDR1-expressing cells, fluorescent substrate accumulation slope; stronger effect = higher value; concentration not given here.
Sequence of ATP-dependent translocase ABCB1 (Homo sapiens) (P08183 whole entry, looked up): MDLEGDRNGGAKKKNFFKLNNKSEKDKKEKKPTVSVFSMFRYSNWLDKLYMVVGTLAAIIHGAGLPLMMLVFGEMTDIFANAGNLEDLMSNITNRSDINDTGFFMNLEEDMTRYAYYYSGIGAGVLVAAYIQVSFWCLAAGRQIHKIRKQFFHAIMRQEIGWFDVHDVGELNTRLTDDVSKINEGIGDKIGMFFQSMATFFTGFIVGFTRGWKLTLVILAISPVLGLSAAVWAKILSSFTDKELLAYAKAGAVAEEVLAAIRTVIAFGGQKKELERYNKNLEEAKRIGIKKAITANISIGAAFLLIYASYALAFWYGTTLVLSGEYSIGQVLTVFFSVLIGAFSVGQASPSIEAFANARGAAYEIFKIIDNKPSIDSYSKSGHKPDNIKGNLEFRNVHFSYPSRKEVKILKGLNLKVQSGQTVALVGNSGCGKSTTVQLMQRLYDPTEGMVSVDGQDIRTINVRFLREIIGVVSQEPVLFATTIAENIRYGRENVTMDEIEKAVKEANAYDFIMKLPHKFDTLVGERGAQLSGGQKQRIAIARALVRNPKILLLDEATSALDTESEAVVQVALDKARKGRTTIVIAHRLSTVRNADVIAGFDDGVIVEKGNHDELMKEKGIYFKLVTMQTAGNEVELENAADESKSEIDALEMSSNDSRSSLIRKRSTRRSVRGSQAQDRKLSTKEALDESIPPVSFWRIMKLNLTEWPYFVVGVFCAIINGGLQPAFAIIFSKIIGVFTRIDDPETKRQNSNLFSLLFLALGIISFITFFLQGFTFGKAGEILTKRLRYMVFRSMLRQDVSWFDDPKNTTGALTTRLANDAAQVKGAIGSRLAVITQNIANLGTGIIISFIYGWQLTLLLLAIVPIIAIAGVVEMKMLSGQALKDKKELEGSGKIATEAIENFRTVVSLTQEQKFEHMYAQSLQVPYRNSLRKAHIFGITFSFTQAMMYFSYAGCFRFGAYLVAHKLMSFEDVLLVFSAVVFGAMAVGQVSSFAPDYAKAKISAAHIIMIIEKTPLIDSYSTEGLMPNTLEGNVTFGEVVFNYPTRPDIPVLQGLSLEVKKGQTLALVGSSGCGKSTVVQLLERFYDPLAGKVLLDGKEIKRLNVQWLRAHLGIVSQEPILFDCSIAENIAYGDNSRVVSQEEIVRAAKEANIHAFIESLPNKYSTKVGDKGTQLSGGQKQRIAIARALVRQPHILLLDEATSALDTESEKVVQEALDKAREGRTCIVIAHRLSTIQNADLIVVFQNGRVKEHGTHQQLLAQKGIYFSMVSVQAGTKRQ
Assay [7] in a line: antimalarial activity against Dd2 strain (AID 2302;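 active = growth inhibition above 50% at the single 2 µM test dose, taken to imply half-maximal potency below 2 µM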;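 also: 0% = DMSO untreated growth and 100% = chloroquine plus artemisinin killed control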). As to conditions: P. falciparum Dd2 in RBCs, LDH growth readout, 72 h; at 2 µM; stronger effect = higher value.
Assay [8] can be described thus: human hepatoma cell viability loss – ATP luminescence, cytotoxicity control for P. falciparum antimalarial project, primary screen (AID 2303;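 active = inhibition above 50%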;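 also: 0% = DMSO wells and 100% = digitonin-killed cells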). As to conditions: HepG2 viability, 24-48 h, at 10 µM, stronger effect = higher value.
The target in assay [9] is L-lactate dehydrogenase (Plasmodium falciparum (isolate CDC / Honduras)) (UniProt Q27743). In words: PfLDH activity inhibition – cell lysate, 3D7 strain, counter-screen for P. falciparum growth inhibition project (AID 2304; call rule not given here;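 also: 0% = vehicle and 100% = reference inhibitor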). Particulars: P. falciparum 3D7 crude extract, LDH APAD/NBT absorbance; at 2 µM; stronger effect = higher value. In general terms: Counterscreens check selectivity or assay interference.
Sequence of L-lactate dehydrogenase (Plasmodium falciparum (isolate CDC / Honduras)) (Q27743 whole entry, looked up): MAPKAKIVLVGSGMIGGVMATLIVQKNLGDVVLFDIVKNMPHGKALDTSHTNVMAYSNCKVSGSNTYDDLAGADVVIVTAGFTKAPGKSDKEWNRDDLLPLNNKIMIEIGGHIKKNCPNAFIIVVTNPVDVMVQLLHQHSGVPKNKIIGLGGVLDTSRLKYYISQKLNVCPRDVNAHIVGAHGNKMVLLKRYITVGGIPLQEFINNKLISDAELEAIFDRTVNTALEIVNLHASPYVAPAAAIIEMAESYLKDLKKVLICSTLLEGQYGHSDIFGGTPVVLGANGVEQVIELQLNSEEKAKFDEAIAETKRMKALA

Assay [10] in a line: inhibition of 3D7 malaria parasite growth – strain 3D7 (AID 2306; call rule not given here;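 also: 0% = DMSO wells and 100% = chloroquine plus artemisinin control wells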). Particulars: P. falciparum 3D7 erythrocytic growth, LDH absorbance, 72 h; at 2 µM; stronger effect = higher value.
Assay [11] can be described thus: GFP-Q80 aggregate reduction, neuronal-like cells, cell-based, NGF-treated PC12, GFPQ80 (AID 1614).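 Also: lower means fewer inclusions and 0 means no inclusions at all.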 Particulars: PC12 NGF-treated GFP-polyQ80 inclusion reduction.
Assay [12] is described as follows: rescue of PC12 cells from polyQ htt toxicity – LDH release (AID 1610). As to conditions: PC12 mutant huntingtin toxicity, final LDH at 4 uM, stronger effect = lower value. In general terms: Release of lactate dehydrogenase indicates damage to the cell membrane.
Where [13] appears, read: measured here: inhibition with BGB combination, at 0.05 µM.
The mark [14] stands for this setting: measured here: inhibition with cisplatin combination, at 0.05 µM.
Setting [15] is: measured here: combination with cisplatin, at 0.5 µM.
[16] abbreviates: measured here: combination with cisplatin, at 5 µM.
Where [17] appears, read: BGB combination, concentration series, at 5 µM.
Setting [18] is: cisplatin combination, concentration series, at 5 µM.
Where [19] appears, read: measured here: combo with BGB IC20.
The mark [20] stands for this setting: measured here: combo with cisplatin IC20.

One may read the remaining activity as the activity still measured, relative to the control. On to `CC(C)NC[C@H](O)COc1cccc2ccccc12`, for which the remaining activity in [1] was 97% (inactive).

As usually defined, the inhibition is the relative decrease from the control value, in per cent. As for `CC[C@@]1(O)C(=O)OCc2c1cc1n(c2=O)Cc2cc3cc(O)ccc3nc2-1`, the inhibition in assay [2] (at 0.5 µM) is 90.1% (active) and 89.5% (active); in [2] (setting [13]) it was 17.9% and 40%; in assay [2] (setting [14]), 28.7% and 40.8%; in [3] (at 0.5 µM), 21.3% (inactive) and 29.5% (inactive); in assay [3] (setting [15]), 63.4% and 65.4%; in assay [3] (setting [16]), 76.4% and 77.8%. Moreover, the inhibition was 96.9% and 98% in assay [4] (setting [17]); 97.1% (active) and 97.8% (active) in assay [4] (at 0.5 µM); 99.8% and 104% in [4] (setting [18]); 84.1% (active) and 83.3% (active) in assay [5]; 91.6% and 86.1% in assay [5] (setting [19]); 76% and 80.4% in [5] (setting [20]).

On to `Cc1c(-c2cnccn2)ssc1=S`, for which the inhibition in [2] (at 0.5 µM) is -15.7% (inactive); in assay [2] (setting [13]), -24.2%; in assay [2] (setting [14]) it was 3.36%; in assay [3] (at 0.5 µM) it was -15.7% (inactive); in [3] (setting [15]), -6.9%; in assay [3] (setting [16]), -12.4%. For the same compound, the inhibition in [4] (setting [17]) is -4.42%; in [4] (at 0.5 µM), -14.9% (inactive); in [4] (setting [18]) it was -10.4%; in assay [5], 0.12% (inactive); in assay [5] (setting [19]) it was -4.93%; in [5] (setting [20]), -9.68%.

For the compound `OC(c1cc(C(F)(F)F)nc2c(C(F)(F)F)cccc12)C1CCCCN1` (centres undefined), the fluorescence slope change in [6] is 96.4% (active). The results for the growth inhibition in assay [7] and in assay [10] were 99% (active) and 96% (active), respectively. The values for the inhibition in [8] and in assay [9] were -3% (inactive) and -6% (inactive), respectively.

As for `CN[C@@H]1[C@H](O[C@H]2[C@H](O[C@@H]3[C@@H](O)[C@H](O)[C@@H](N=C(N)N)[C@H](O)[C@H]3N=C(N)N)O[C@@H](C)[C@]2(O)C=O)O[C@@H](CO)[C@H](O)[C@H]1O`, the fluorescence slope change in [6] is 2.1% (inactive).

In the case of `c1ccc(C2CN3CCSC3=N2)cc1` (centres undefined), in assay [6], the fluorescence slope change is 29.7% (inactive).

In [11], `O=C(O)C1CCCNC1` (centres undefined) showed an inclusion score of 2.

In [12], `CCCCC[C@H](CC(=O)NO)C(=O)N[C@H](C(=O)N1CCC[C@H]1CO)C(C)C` came in with a normalised LDH release of 1.19. The compound further showed an inclusion score in [11] of 2.

`C[C@@H]1CC2C3CCC4=CC(=O)C=C[C@]4(C)[C@@]3(F)[C@@H](O)C[C@]2(C)[C@@]1(O)C(=O)CO` (some centres undefined): in [11], the inclusion score turned out to be 2.

`CO[C@@]12[C@@H]3NC3CN1C1=C(C(=O)C(N)=C(C)C1=O)[C@@H]2COC(N)=O` (some centres undefined): in assay [12], the normalised LDH release was determined as 0.873.

With `CC1(C)S[C@@H]2[C@H](NC(=O)COc3ccccc3)C(=O)N2[C@H]1C(=O)O`, the inclusion score in assay [11] came to 2.

Take `CCC(NC(C)C)C(O)c1ccc(O)c(O)c1` (centres undefined): in [6], the fluorescence slope change was 50.8% (active).
